# The panel holds about 83,000 compounds, 20% with a hit somewhere; the sample as a whole holds those more often.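 Results are percent growth after 48 hours of single-concentration exposure. 100 means growth as in untreated cells, lower positive values show inhibition; negative values down to -100 show cell death.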 Unmarked numbers belong to inactive results. Activity calls are given as the source filed them. The calls were made as follows: active = growth percent below 10; inactive = the rest.
# System: MDA-MB-468 breast
# Experiment: NCI-60 one-dose screen, 48 h (100 = growth as untreated, 0 = no growth, -100 = all killed)
# Conditions: 10 µM unless noted
row,SMILES,growth
1,CCc1c(C)c2ccc(O)c(-c3cc(-c4ccccc4)c(C#N)c(=O)[nH]3)c2oc1=O,102%
2,O=c1oc2ccc(Br)cc2c(=O)n1-c1ccc(Cl)cc1F,-1.24% (active)
3,CCOC(=O)CC(S(=O)(=O)c1ccccc1)S(=O)(=O)c1ccccc1,23.2%
4,CN(C)CCOc1nc2c3ccncc3cc(-c3cccc(Cl)c3)c2c2cnccc12,38.3%
5,O=C(Nc1cccc2c1CCCC2)c1cc2ccccc2cc1O,33.8%
6,COc1cc(/C=C2\CCCC3=C2N=C2SC(C)=NN2C3c2cc(OC)c(OC)c(OC)c2)cc(OC)c1OC (stereo not drawn),19.8%
7,O=C(c1ccccc1)C(Nc1ccccc1)c1ccccc1 (stereo not drawn),88.7%
8,O=C1c2cccc3cccc(c23)C(=O)N1Nc1nc(NC2CCCCC2)nc(N2CCOCC2)n1,114%
9,C#C[C@]1(O)CC[C@H]2[C@@H]3CC=C4c5sc(Nc6ccccc6)nc5CC[C@]4(C)[C@H]3CC[C@@]21C,7.27% (active)
10,Cc1cc(=O)n2nnc3c4ccccc4ccc3n12,15.5%
11,c1cnc2ccc3ncccc3c2c1,122%
12,C#Cc1cccc(Oc2ccc(NC(=O)CCl)cc2)c1,-7.9% [8.25 µM] (active)
13,Cc1n[nH]c(C)c1N=Nc1cccc2c1C(=O)c1ccccc1C2=O,96.2%
14,c1ccc(C2CC(c3cccc(Nc4ccncc4)c3)=NN2c2ccccc2)cc1 (stereo not drawn),24.2%
15,COc1cc(CN)ccc1O,99.7%
16,ClCc1cccc(CSc2ncnc3c2ncn3Cc2cccc(CCl)c2)c1,-89.3% (active)
17,NC1=NC(c2cccc(Br)c2)c2sc3ccc(Cl)cc3c2N1 (stereo not drawn),87.4%
18,CS(=O)(=O)c1nsc(N)n1,109%
19,CC(=O)Oc1ccc(O)cc1,95.5%
20,Clc1ccc(N/N=C/c2ccccn2)nc1,-48.3% (active)
21,CC(=O)NCC(=O)N1[C@@H]2CC[C@H]1c1ccc(Nc3ncc(C(F)(F)F)c(NC4CCC4)n3)cc12,72% [2.5 µM]

row,SMILES,growth
1,C#C[C@]1(O)CC[C@H]2[C@@H]3CC=C4c5sc(Nc6cc(OC)ccc6OC)nc5CC[C@]4(C)[C@H]3CC[C@@]21C,9.15% (active)
2,O=[N+]([O-])c1cccc(-c2nc3sccn3c2-c2ccnc(NCCCNS(=O)(=O)c3cccc(F)c3)n2)c1,-13.8% (active)
3,CCN(CC)C(Cl)=Nc1ccc(Cl)cc1,103%
4,COC(c1ccccc1)(c1ccccc1)c1ccccc1,113%
5,CCOC(=O)C(CCC1=NC(C)(C)CC(C)O1)C(=O)OCC (stereo not drawn),70.5%
6,COC(=O)C(C)NC1=C(Cl)C(=O)C(NC(C)C(=O)OC)=C(Cl)C1=O (stereo not drawn),63.6%
7,CCOP(=O)(OCC)OC[C@]12CCC(C)(C)CC1C1=CC[C@@H]3[C@@]4(C)CCCNC(C)(C)[C@@H]4CC[C@@]3(C)[C@]1(C)CC2 (stereo partly drawn),53.5%
8,C#CC#CC#CC#CC#CC#CC#CC#CC[C@@H]1OC[C@H](COC(=O)O[C@@H](C(=O)O[C@H]2C[C@@]3(O)[C@@H](OC(=O)c4ccccc4)[C@@H]4[C@]5(OC(C)=O)CO[C@@H]5C[C@H](O)[C@@]4(C)C(=O)[C@H](OC(C)=O)C(=C2C)C3(C)C)[C@@H](NC(=O)c2ccccc2)c2ccccc2)O1,-8.1% (active)
9,COc1ccc(-c2cc(-c3ccc(Cl)cc3)nc(SCCCC(=O)NO)n2)cc1,-56.2% (active)
10,O=C(Nc1ncc(Cc2cc(Cl)ccc2Cl)s1)c1cccs1,18%
11,CCCCCC#CC1OC23CCCCC2C(C#N)(C(=N)O3)C1(C#N)C#N (stereo not drawn),92.6%
12,COc1cnc2c(c1)C(=O)c1c-2n(CCCn2ccnc2)c(=O)c2cc(F)ccc12,-35.7% (active)
13,CCN1C(=O)N(CC)C2Nn3c(s/c(=C\c4ccccc4Br)c3=O)=NC21 (stereo not drawn),12.3%
14,Cc1ccc(Nc2nnc(-c3ccc(Cl)cc3)o2)c(C)c1,75.4%
15,COc1cnc2c(c1)C(=O)c1c-2n(CCCN2CCN(CCO)CC2)c(=O)c2cc([N+](=O)[O-])ccc12,76.6%
16,O=C(CN1C(=O)NC2NC(=O)NC21)N/N=C/c1ccccc1[N+](=O)[O-] (stereo not drawn),98.5%
17,COc1cc(NC(=O)Nc2cnc(Nc3ccc(N4CCOCC4)cc3)nc2Oc2ccc(C(F)(F)F)cc2)cc(OC)c1,110%
18,CCCC[n+]1c(/C=C\c2c(OC)cc(OC)cc2OC)ccc2ccccc21,-31% (active)
19,COc1cnc2c(c1)C(=O)c1c-2n(CCCNC2=NCCS2)c(=O)c2cc([N+](=O)[O-])ccc12,-39% (active)
20,CN1CCN(C(=O)[C@]23CCC(C)(C)C[C@H]2C2=CC[C@@H]4[C@@]5(C)C/C(=C/c6ccncc6)C(=O)C(C)(C)[C@@H]5CC[C@@]4(C)[C@]2(C)CC3)CC1,44.6%
21,COc1ccc(/C=C/C(=O)c2ccc(NC(=O)CSc3nnc(-c4ccc(Cl)cc4)n3-c3ccccc3)cc2)cc1,94.8%

row,SMILES,growth
1,COc1cc(C(=O)/C=C/c2c(C)n([O-])c3ccc(C(F)(F)F)cc3[n+]2=O)cc(OC)c1OC,36.8%
2,CCCCNCCC(O)c1cc2ccc(C(F)(F)F)cc2c2cc(C(F)(F)F)ccc12 (stereo not drawn),-91% (active)
3,COc1ccc(/C=C/C(=O)N2CCC(O)CC2)cc1OC1CCCC1,114%
4,Cn1c(SCC(=O)c2ccco2)nc2ccccc2c1=O,5.9% (active)
5,CN1CCN(CC(=O)N(C)c2ccc(N=C(c3ccccc3)c3c(O)[nH]c4ccc(C#N)cc34)cc2)CC1,93.8%
6,COc1ccc(NC(=O)c2sc3nc(C)c(C(=O)/C=C/c4ccccc4)cc3c2N)cc1,44.4%
7,COc1ccc2[nH]cc(-c3cc(N)n4nc(-c5c[nH]c6ccc(OC)cc56)cc4n3)c2c1,-47.9% (active)
8,O=C(CSc1nc2ccc([N+](=O)[O-])cc2[nH]1)Nc1cccc(Cl)c1,-10.4% (active)
9,COc1ccc2c(c1)C(=O)c1c-2c(=O)n(CCCN(C)C)c2cc(OC)c(OC)cc12,44.5%
10,O=C(Nc1cccc(-n2cc(-c3ccncc3)c(-c3ccc(O)c(Cl)c3)n2)c1)c1cccc(C(F)(F)F)c1,34.3%
11,CCN(CC)CCNC(=O)n1cc(-c2ccncc2)c(-c2ccc(Cl)c(OC)c2)n1,88.3%
12,COc1ccc2c(c1)oc1c(C)c3c(c(C)c12)C(=O)N(Nc1ccccc1)C3=O,115%
13,Cc1ccc2nc3nc4ccc[nH]c4cc3c2c1,-57.7% (active)
14,Nc1ncnc2c1N=C(c1ccc(F)cc1)CC(c1cccc(Nc3ccnc4cc(Cl)ccc34)c1)N2 (stereo not drawn),74.1%
15,CNCCNc1nc2ccccc2c2c(=O)c3cccc(OC)c3sc12,20.9%
16,CN(C)c1ccc(S(=O)(=O)O)cc1,106%
17,NC(=N\N=C/c1ccc(Cl)cc1Cl)/C(N)=N\N=C/c1ccc(Cl)cc1Cl,62.8%
18,c1ccc2c(c1)CN(CCCN1CCOCC1)C2,89.7%
19,CN(CCC(=O)c1ccccc1)CCC(=O)c1ccccc1,73.4%
20,Cc1ccc(NC(=O)/C=N/O)cc1C,62.4%
21,COc1cc2nc(-c3ccc(C(F)(F)F)cc3)cc(OCCCN3CCCCC3)c2cc1OC,52.5%

row,SMILES,growth
1,Cc1cc(C(=O)NOCCO)c(Nc2ccc(I)cc2F)n(C)c1=O,114%
2,CCNC(=O)N1CCc2cc(OC)c(OCCc3ccc(OC)c(N)c3)cc2C1c1ccc(C)cc1C (stereo not drawn),-0.144% (active)
3,CCN(CC)CCCN1C(=O)c2c(c(C)c3c(oc4ccc(O)cc43)c2C)C1=O,75.7%
4,CCN(CC)CCN1C(=O)c2c(c3c4cc(Br)ccc4[nH]c3c3ccc4ccccc4c23)C1=O,-80.7% (active)
5,CCOC(=O)C1=C(c2ccccc2)N=C2SC=C(c3cccc([N+](=O)[O-])c3)N2C1c1ccc(O)cc1 (stereo not drawn),93.7%
6,COc1ccc(Cc2cnc(NC(=O)c3sc4ccccc4c3Cl)s2)cc1,23.5%
7,CN(C)c1ccc(/C=C/c2ccnc3ccccc23)cc1N,5.88% (active)
8,O=C(CCN1C(=O)/C(=C/c2ccc(O)cc2)SC1=S)Nc1ccccc1,100%
9,COc1ccc(C2CC(c3cccs3)=NN2c2ccc(S(N)(=O)=O)cc2)cc1 (stereo not drawn),8.49% (active)
10,CCCCC(CCc1ccc([N+](=O)[O-])cc1)(C(C)=O)C(=O)OCC (stereo not drawn),83.8%
11,COc1ccc(C2CC(=O)Nc3c2c(C)nn3-c2nc3ccccc3[nH]2)cc1 (stereo not drawn),101%
12,Cc1ccc(C)c(CCO)c1,93.5%
13,O=C(Nc1ccccc1)Oc1cccc2cccnc12,96.9%
14,O=C(O)[C@@H]1[C@H]2C[C@H]3c4[nH]c5ccccc5c4CCN3C[C@@H]2CC[C@@H]1O,104%
15,CC/C(=C(/c1ccc(Cl)cc1)c1ccc(OCCN2CCCC2)cc1)c1ccc(OC)cc1,46.5%
16,COc1cccc2c1c1nc3cc(C)c(C)cc3nc1n2CCN(C)C,-8.02% (active)
17,Cc1cccc(-c2cc(O)c(C(=O)N3CCOCC3)s2)c1,14.1%
18,CN(C)CCN1C(=O)c2cccc3c(N)ccc(c23)C1=O,38.7%
19,COc1ccc(N=Nc2nccs2)c(O)c1,18.6%
20,CCOC(=O)C(=CNc1cnc(Nc2ccc(N3CCOCC3)cc2)nc1Oc1ccc(OC)cc1)C(=O)OCC,61.5%

# Source: PubChem BioAssay (NCI)
